Experimental data published in PubChem BioAssay (NCATS).
Records with an inconclusive call do not appear. The source made the active and inactive calls. Calls follow the shape of the dose curve; as a rule, active = well fitted curve in the direction sought with a large enough effect; inconclusive = small, poorly fitted or top-dose-only effect, or another doubt; inactive = no such curve, though single readings can be large; an effect the other way counts as inactive or inconclusive.

Tests used:
[1] = biological target: Alpha-galactosidase (Coffea arabica) (UniProt Q42656); test: Counterscreen for Glucocerebrosidase Inhibitors: qHTS Assay for Coffee Bean alpha-Galactosidase at pH 4.5 (AID 957); also: series mostly up to about 77 µM
Alpha-galactosidase (Coffea arabica), sequence (Q42656 whole entry, looked up): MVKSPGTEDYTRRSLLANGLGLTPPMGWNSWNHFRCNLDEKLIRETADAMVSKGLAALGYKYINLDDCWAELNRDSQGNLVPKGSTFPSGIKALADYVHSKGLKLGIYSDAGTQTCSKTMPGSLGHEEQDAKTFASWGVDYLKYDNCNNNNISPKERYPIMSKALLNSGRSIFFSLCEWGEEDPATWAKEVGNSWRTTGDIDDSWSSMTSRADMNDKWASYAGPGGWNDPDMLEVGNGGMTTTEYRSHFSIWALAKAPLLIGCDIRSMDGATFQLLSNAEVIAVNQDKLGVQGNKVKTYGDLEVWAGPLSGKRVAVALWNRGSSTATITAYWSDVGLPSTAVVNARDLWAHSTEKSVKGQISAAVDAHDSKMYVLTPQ
Method in brief: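 Coffee bean alpha-galactosidase 2 nM, substrate 4-MU-alpha-Gal 80 uM, pH 4.5 citrate/Tween-20, 20 min RT. Cpd titration 0.7 nM–77 uM. Stop pH 10, fluorescence 365/440 nm; Hill-equation AC50.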

[2] = MultiTox-Fluor Cytotoxicity Assay - LYMP1-002 - Dead Cells (AID 960);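 also: cells exposed to compound for 16 h at 37 °C; nearly all actives have a fitted effect of over 60% in size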
Method in brief: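 LYMP1-002 cells 2500/well; 5 hr 37 C pre-incubation; compound 16 hr 37 C; MultiTox-Fluor reagent 60 min RT; dead-cell fluor Ex/Em 485/520. Norm. to DMSO (0%) vs 15 uM tetraoctylammonium bromide (100%); Hill AC50.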

[3] = MultiTox-Fluor Cytotoxicity Assay - LYMP1-003 - Dead Cells (AID 961);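 also: cells exposed to compound for 16 h at 37 °C; nearly all actives have a fitted effect of over 70% in size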
Method in brief: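 LYMP1-003 lymphoblastoid, 2500 cells/well, 5 hr settle then 16 hr cpd at 37 C; MultiTox-Fluor reagent 60 min RT; Ex/Em 485/520 dead-cell signal; norm. DMSO = 0%, 15 uM tetraoctylammonium bromide = 100%; Hill AC50.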

[4] = MultiTox-Fluor Cytotoxicity Assay - LYMP1-003 - Live Cells (AID 962);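 also: cells exposed to compound for 16 hours at 37 °C; cytotoxic hits lower the live-cell protease signal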
Method in brief: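 qHTS, 1536-well; 2500 cells/well LYMP1-003; 5 hr 37 C settle; cpd 16 hr 37 C; MultiTox-Fluor reagent 60 min RT; live-cell protease fluor. 405/510; Hill-fit AC50; tetraoctylammonium bromide pos. ctrl.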

[5] = Cell Viability - LYMP1-003 - Assay at 24 hr (AID 963)
Method in brief: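 Cells seeded at 2500/well, 5 hr at 37 C; compounds added; 24 hr at 37 C; CellTiter-Glo added, 30 min room temperature; luminescence read. Decrease in ATP taken as cytotoxicity, AC50 from Hill modelling.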

[6] = Cell Viability - LYMP1-003 - Assay at 40 hr (AID 964); also: series mostly up to about 92 µM; nearly all actives have a fitted effect of over 60% in size
Method in brief: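 Cells were seeded at 2500 per well and incubated 5 hr at 37 C. Compounds were added across a concentration series and left 40 hr at 37 C. CellTiter-Glo was added for 30 min at room temperature before luminescence reading.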

[7] = Cell Viability - LYMP2-003 (AID 965);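 also: cells exposed to compounds for 24 h before reading; nearly all actives have a fitted effect of over 50% in size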
Method in brief: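 Acute cytotoxicity is scored as a concentration-dependent drop in intracellular ATP, measured by luciferase luminescence in human lymphoblastoid cells treated for 24 hours at 37 C. AC50 values derive from Hill-equation modelling.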

[8] = Cell Viability - LYMP2-004 (AID 966); also: nearly all actives have a fitted effect of over 65% in size
Method in brief: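 Cells seeded 2500/well, rested 5 hr at 37 C, dosed across a concentration series, incubated 24 hr at 37 C, then CellTiter-Glo added for 30 min at room temperature and luminescence read. Hill fitting gave AC50.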

[9] = Cell Viability - LYMP2-005 (AID 967); also: series mostly up to about 92 µM
Method in brief: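 qHTS viability screen in LYMP2-005 cells: 24 h at 37 C with compound, ATP luminescence via CellTiter-Glo, AC50 from Hill curves.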

[10] = Cell Viability - LYMP2-009 (AID 968); also: series mostly up to about 92 µM; nearly all actives have a fitted effect of over 55% in size
[11] = Cell Viability - LYMP2-013 (AID 970); also: series mostly up to about 92 µM; nearly all actives have a fitted effect of over 55% in size
Method in brief: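 qHTS; 2500 lymphoblastoid cells/well; 5 hr 37 C settle; cpd 24 hr 37 C; CellTiter-Glo, 30 min RT; luminescence. AC50 = Hill fit.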

[12] = Cell Viability - LYMP2-015 (AID 971); also: nearly all actives have a fitted effect of over 55% in size
Method in brief: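 Luminescent ATP read-out (CellTiter-Glo) served as the viability measure after lymphoblastoid cells were exposed to compounds for 24 hours at 37 C. Concentration-response data were fitted with the Hill equation to give AC50.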

[13] = Cell Viability - LYMP2-017 (AID 972); also: series mostly up to about 92 µM; nearly all actives have a fitted effect of over 55% in size
Method in brief: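 2500 cells/well, 5 h 37 C; cpd 24 h 37 C in complete medium; CellTiter-Glo, 30 min RT; luminescence (ATP). AC50 via Hill fit, qHTS.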

[14] = Cell Viability - LYMP2-019 (AID 973); also: nearly all actives have a fitted effect of over 55% in size
Method in brief: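 Luminescent ATP read-out (CellTiter-Glo, 30 min room temperature) served as the viability measure after 24 hr treatment of lymphoblastoid cells at 37 C. Concentration-response data were fitted to the Hill equation for AC50.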

[15] = Cell Viability - LYMP2-021 (AID 974)
Method in brief: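 Plate 2500 lymphoblastoid cells per well and incubate 5 hr at 37 C. Add compounds over a concentration range and incubate 24 hr at 37 C. Add CellTiter-Glo, wait 30 min at room temperature, read luminescence.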

[16] = Cell Viability - LYMP2-023 (AID 975)
Method in brief: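 2500 cells/well, 5 hr 37 C; cpd 24 hr 37 C; CellTiter-Glo, 30 min RT; luminescence. qHTS conc-response, Hill fit -> AC50. Pos ctrl tetraoctylammonium bromide.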

[17] = Cell Viability - LYMP2-025 (AID 976); also: series mostly up to about 92 µM
Method in brief: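 Seed 2500 LYMP2-025 cells/well; 5 hr at 37 C; add compound; 24 hr at 37 C; add CellTiter-Glo; 30 min RT; read luminescence. AC50 from Hill-modelled concentration-response.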

[18] = Cell Viability - LYMP2-002 (AID 977);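 also: series mostly up to about 92 µM; compound exposure lasted 24 h at 37 °C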
Method in brief: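 Cytotoxicity is scored as concentration-dependent loss of cellular ATP in a human lymphoblastoid line after 24 hr compound treatment at 37 C. AC50 is obtained by modelling concentration-response data with the Hill equation.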

[19] = Cell Viability - LYMP2-007 (AID 979);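 also: cells exposed to compound for 24 h before reading; nearly all actives have a fitted effect of over 60% in size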
Method in brief: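 Luminescent ATP signal (CellTiter-Glo) serves as the viability read-out after 24 hr compound treatment of lymphoblastoid cells in complete medium at 37 C. Concentration-response data were fitted to the Hill equation to give AC50 values.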

[20] = Cell Viability - LYMP2-008 (AID 980); also: nearly all actives have a fitted effect of over 60% in size
Method in brief: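 qHTS, human lymphoblastoid line, 2500 cells/well; 5 hr preincubation, 24 hr compound, 37 C. CellTiter-Glo ATP luminescence. AC50 via Hill equation. Tetraoctylammonium bromide positive control.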

Measured: Potency

O=P1(N(CCCl)CCCl)NCCCO1 (stereo unspecified)
inactive: all assays above

NC(N)=NC(=O)Cc1c(Cl)cccc1Cl
inactive: [1]

CCOC(=O)CC(SP(=S)(OC)OC)C(=O)OCC (stereo unspecified)
not listed: [1] | [2] | [9]
inactive: all other assays above

Nc1ccccc1
not listed: [1] | [2] | [18]
inactive: all other assays above

CCC(C)(C)c1ccc(O)cc1
not listed: [1]
inactive: all other assays above

COc1ccc(C2CNC(=O)C2)cc1OC1CCCC1 (stereo unspecified)
inactive: [1]

O=c1[nH]cnc2[nH]ncc12
inactive: [1]

NCCc1ccc(O)cc1
inactive: all assays above
